Measured values as given in PubChem BioAssay (NCATS).
Where “and” joins values, the source holds several entries; their conditions need not be identical. Identical values can stand only once. Results filed as inconclusive are left out. Calls of active or inactive are those of the source. The call rests on the fitted dose curve; in most records, active means well fitted curve in the direction sought with a large enough effect; inconclusive means small, poorly fitted or top-dose-only effect, or another doubt; inactive means no such curve, though single readings can be large; an effect the other way counts as inactive or inconclusive.

Assays:
NIH3T3 [1] = assay: Cytotoxic Profiling of Annotated Libraries Using Quantitative High-Throughput Screening (AID 1296008); details: Five cell lines viability, CellTiter-Glo ATP luminescence, 48-72 h; max response: stronger effect = lower value; further: nearly all actives have a fitted effect of over 60% in size
Procedure, shortened: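 Compounds were pin-transferred onto cells and incubated 48 or 72 hr at 37 degree Celsius, 95% humidity. CellTiter-Glo was added, plates sat 10 min at room temperature, then ATP-coupled luminescence was imaged as the viability read-out.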

HACAT = assay: qHTS assay to identify novel small-molecules to repurpose for Merkel cell carcinoma treatment (AID 1296009); details: MCC and control cell lines, CellTiter-Glo viability, 72 h; at 44.8 µM (top of the series) unless noted; further: nearly all actives have a fitted effect of over 60% in size
Procedure, shortened: (§1)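 qHTS format: cells treated with library compounds in DMSO across 8 (NPC) or 11 (MIPE) concentrations. Readout after 72 hr at 37 degree celsius was CellTiter-Glo luminescence.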

MCC-13 = assay: as above; details: MCC and control cell lines, CellTiter-Glo viability, 72 h; series mostly up to 46 µM
Procedure, shortened: as §1

MCC-26 = assay: as above; details: MCC and control cell lines, CellTiter-Glo viability, 72 h; series mostly up to 46 µM
Procedure, shortened: as §1

MKL-1 = assay: as above; details: MCC and control cell lines, CellTiter-Glo viability, 72 h; series mostly up to 46 µM
Procedure, shortened: as §1

MKL-2 = assay: as above; details: MCC and control cell lines, CellTiter-Glo viability, 72 h; series mostly up to 46 µM
Procedure, shortened: as §1

UISO = assay: as above; details: MCC and control cell lines, CellTiter-Glo viability, 72 h; series mostly up to 46 µM
Procedure, shortened: as §1

WaGa = assay: as above; details: MCC and control cell lines, CellTiter-Glo viability, 72 h; series mostly up to 46 µM
Procedure, shortened: as §1

C33A = assay: Primary qHTS to identify gynecologic anti-cancer compounds using libraries of approved drugs and bioactive compounds (AID 1345084); details: Gynecologic cancer cell panel viability, ATPlite luminescence, 48 h; series mostly up to 57.5 µM; further: nearly all actives have a fitted effect of over 55% in size
Procedure, shortened: (§2)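 Cells, 1,000 per well, were allowed to settle for 16 h at 37 C before compound addition. Five concentrations were tested for 48 h, and viability was read by ATPlite luminescence after 15 min at room temperature.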

CASKI = assay: as above; details: Gynecologic cancer cell panel viability, ATPlite luminescence, 48 h; series mostly up to 57.5 µM
Procedure, shortened: as §2

Es-2 = assay: as above; details: Gynecologic cancer cell panel viability, ATPlite luminescence, 48 h; series mostly up to 57.5 µM
Procedure, shortened: as §2

HeLa = assay: as above; details: Gynecologic cancer cell panel viability, ATPlite luminescence, 48 h; series mostly up to 57.5 µM
Procedure, shortened: as §2

Hek293T [2] = assay: as above; details: Gynecologic cancer cell panel viability, ATPlite luminescence, 48 h, control line for the selectivity index; series mostly up to 57.5 µM
Procedure, shortened: as §2

JEG-3 = assay: as above; details: Gynecologic cancer cell panel viability, ATPlite luminescence, 48 h; series mostly up to 57.5 µM
Procedure, shortened: as §2

OV90 = assay: as above; details: Gynecologic cancer cell panel viability, ATPlite luminescence, 48 h; series mostly up to 57.5 µM
Procedure, shortened: as §2

PA-1 = assay: as above; details: Gynecologic cancer cell panel viability, ATPlite luminescence, 48 h; series mostly up to 57.5 µM
Procedure, shortened: as §2

SKOV3 = assay: as above; details: Gynecologic cancer cell panel viability, ATPlite luminescence, 48 h; series mostly up to 57.5 µM
Procedure, shortened: as §2

HEK293T [3] = assay: qHTS assay to identify novel small-molecules to repurpose for Merkel cell carcinoma treatment (AID 1296009); details: MCC and control cell lines, CellTiter-Glo viability, 72 h; at 44.8 µM (top of the series); further: nearly all actives have a fitted effect of over 60% in size
Procedure, shortened: as §1

NIH3T3 [4] = assay: as above; details: MCC and control cell lines, CellTiter-Glo viability, 72 h; at 44.8 µM (top of the series) unless noted
Procedure, shortened: as §1

CAOV3 = assay: Primary qHTS to identify gynecologic anti-cancer compounds using libraries of approved drugs and bioactive compounds (AID 1345084); details: Gynecologic cancer cell panel viability, ATPlite luminescence, 48 h; series mostly up to 57.5 µM; further: nearly all actives have a fitted effect of over 55% in size
Procedure, shortened: as §2
On the % scale 0 is the no-effect control and ±100 the full control effect.

COc1ccc2nc(S(=O)Cc3ncc(C)c(OC)c3C)[nH]c2c1 (configuration not stated)
inactive: max response (NIH3T3 [1]) -7.21% and -1.13% | outcome (HACAT) | Potency (MCC-13) | Potency (MCC-26) | Potency (MKL-1) | Potency (MKL-2) | Potency (UISO) | Potency (WaGa) | Potency (C33A) | Potency (CASKI) | Potency (Es-2) | Potency (HeLa) | Potency (Hek293T [2]) | Potency (JEG-3) | Potency (OV90) | Potency (PA-1) | Potency (SKOV3)

CCC(=O)N[C@H]1CC[C@H](C(=O)N(C)c2ccc(-c3nc4ccccc4o3)cc2)C1
inactive: max response (NIH3T3 [1]) -2.14% | outcome (HACAT) | Potency (MCC-13) | Potency (MCC-26) | Potency (MKL-1)

O=C(Nc1nc2ccccc2n1CCN1CCOCC1)c1cccc([N+](=O)[O-])c1
inactive: outcome (NIH3T3 [1]) | outcome (HACAT) | outcome (HEK293T [3]) | Potency (MCC-13) | Potency (MCC-26) | outcome (NIH3T3 [4]) | Potency (UISO)

NCCCC(N)(C(=O)O)C(F)F (configuration not stated)
inactive: max response (NIH3T3 [1]) -17.4% | outcome (HACAT) | Potency (MCC-13) | Potency (MCC-26) | Potency (MKL-1) | Potency (MKL-2) | Potency (UISO) | Potency (WaGa) | Potency (C33A) | Potency (CAOV3) | Potency (CASKI) | Potency (Es-2) | Potency (HeLa) | Potency (Hek293T [2]) | Potency (JEG-3) | Potency (OV90) | Potency (PA-1) | Potency (SKOV3)

NC(=O)c1ccc(I)c([N+](=O)[O-])c1
inactive: max response (NIH3T3 [1]) -1.58% | outcome (HACAT) | outcome (HEK293T [3]) | Potency (MCC-13) | Potency (MKL-1) | Potency (MKL-2) | Potency (UISO) | Potency (WaGa)

O=C1CCc2cc(OCCCCc3nnnn3C3CCCCC3)ccc2N1
inactive: outcome (NIH3T3 [1]) | outcome (HACAT) | Potency (MCC-13) | Potency (MCC-26) | Potency (MKL-1) | Potency (MKL-2) | outcome (NIH3T3 [4]) | Potency (UISO) | Potency (WaGa) | Potency (C33A) | Potency (CASKI) | Potency (Es-2) | Potency (HeLa) | Potency (Hek293T [2]) | Potency (JEG-3) | Potency (PA-1) | Potency (SKOV3)

COc1cc(Oc2ccnc3cc(OC)c(OC)cc23)ccc1NC(=O)NC(C)c1nccs1 (configuration not stated)
inactive: outcome (NIH3T3 [1]) | outcome (HACAT) | Potency (MCC-13) | Potency (MCC-26) | Potency (MKL-1) | Potency (MKL-2) | outcome (NIH3T3 [4]) | Potency (WaGa) | Potency (C33A) | Potency (CAOV3) | Potency (CASKI) | Potency (Es-2) | Potency (HeLa) | Potency (Hek293T [2]) | Potency (JEG-3) | Potency (OV90) | Potency (PA-1) | Potency (SKOV3)

Cc1cc(C=c2sc3nc4ccccc4n3c2=O)c(C)n1-c1ccccc1
inactive: max response (NIH3T3 [1]) -1.17% | outcome (HACAT) | Potency (MCC-13) | Potency (MCC-26) | Potency (MKL-1) | Potency (MKL-2) | Potency (UISO) | Potency (WaGa)

CNC(=O)c1ccc(N2C(=S)N(c3ccc(C#N)c(C(F)(F)F)c3)C(=O)C2(C)C)cc1F
inactive: max response (NIH3T3 [1]) -6.26% | outcome (HACAT) | Potency (MCC-13) | Potency (MCC-26) | Potency (MKL-1) | Potency (MKL-2) | Potency (UISO) | Potency (WaGa)

COc1ccc(-c2c(-c3ccc(O)cc3O)n[nH]c2C)cc1
inactive: max response (NIH3T3 [1]) -24.1% | outcome (HACAT) inactive; activator [at 92 µM] | Potency (MCC-13) | Potency (MCC-26) | Potency (MKL-1) | Potency (MKL-2) | Potency (UISO) | Potency (WaGa)

C[C@]12CC[C@H](O)CC1=CC[C@@H]1[C@H]2CC[C@]2(C)C(c3cccnc3)=CC[C@H]12
inactive: max response (NIH3T3 [1]) 0.502% | outcome (HACAT) inactive [at 17.4 µM] | Potency (MCC-13) | Potency (MCC-26) | Potency (MKL-1) | Potency (MKL-2) | Potency (UISO) | Potency (WaGa)
